The values below come from PubChem BioAssay (EPA / NIEHS).

Test [1] in a line: ATG_CRE_CIS: Attagene CIS-FACTORIAL HepG2 Assay for human cAMP Responsive Element (CRE) binding protein 3 (AID 2282926). The conditions noted are these: HepG2 CRE cis-reporter, Attagene multiplexed mRNA; actives raise or lower the signal. The procedure, abridged: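 Capillary electrophoresis of 6-FAM-labelled, HpaI-digested PCR products quantified reporter transcripts. These came from HepG2 transiently transfected with cis-element reporters and exposed to test chemicals for 24 hours, with DMSO defining baseline activity.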

The target in test [2] is CCAAT/enhancer-binding protein beta (Homo sapiens) (UniProt P17676). The experiment in a line: ATG_C_EBP_CIS: Attagene CIS-FACTORIAL HepG2 Assay for human CCAAT/Enhancer Binding Protein (C/EBP) beta (AID 2282927). Particulars: HepG2 Attagene cis-factorial transcription factor reporter; actives raise or lower the signal. The procedure, abridged:
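Following a 24 h incubation with test chemical, transfected HepG2 cells yielded RNA whose reporter transcripts were quantified by RT-PCR and fluorescent capillary electrophoresis, with DMSO serving as baseline for bidirectional fitting.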

Test [3] in a line: ATG_CMV_CIS: Attagene CIS-FACTORIAL HepG2 Assay for human CMV (Internal Marker) (AID 2282928).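 Also: endpoint acts as a background internal control marker rather than a target.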 The conditions noted are these: HepG2 CMV promoter reporter, transcription factor profiling; actives raise or lower the signal. The procedure, abridged:
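Fluorescence intensity of RT-PCR-derived reporter fragments, resolved by capillary electrophoresis, gives the signal. HepG2 liver cells bearing transfected cis-element reporters were treated 24 h; activity in either direction was fit relative to DMSO-treated controls.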

Test [4] in a line: ATG_DR4_LXR_CIS: Attagene CIS-FACTORIAL HepG2 Assay for human Liver X Receptor (LXR), DR4 submotif (AID 2282929). The conditions noted are these: HepG2 Attagene DR4 cis-reporter, mRNA transcription; actives raise or lower the signal. In a few lines:
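Cells were transfected with multiple reporter transcription units, exposed to chemicals for 24 hours, then lysed for RNA. Reporter mRNA induction was measured by RT-PCR with capillary electrophoresis detection and fitted in both directions relative to DMSO.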

The target in test [5] is Aryl hydrocarbon receptor (Homo sapiens) (UniProt P35869). The experiment in a line: ATG_Ahr_CIS: Attagene CIS-FACTORIAL HepG2 Assay for human Aryl Hydrocarbon Receptor (Ahr) (AID 2282930). The conditions noted are these: HepG2 AhR cis-factorial reporter transcription; actives raise or lower the signal. In a few lines: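 Values derive from bidirectional fitting against DMSO negative control. Underlying signal: cis-element reporter mRNA in transiently transfected HepG2, harvested 24 h post-dose and measured by RT-PCR plus capillary electrophoresis.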
Aryl hydrocarbon receptor (Homo sapiens), sequence (P35869 whole entry, looked up): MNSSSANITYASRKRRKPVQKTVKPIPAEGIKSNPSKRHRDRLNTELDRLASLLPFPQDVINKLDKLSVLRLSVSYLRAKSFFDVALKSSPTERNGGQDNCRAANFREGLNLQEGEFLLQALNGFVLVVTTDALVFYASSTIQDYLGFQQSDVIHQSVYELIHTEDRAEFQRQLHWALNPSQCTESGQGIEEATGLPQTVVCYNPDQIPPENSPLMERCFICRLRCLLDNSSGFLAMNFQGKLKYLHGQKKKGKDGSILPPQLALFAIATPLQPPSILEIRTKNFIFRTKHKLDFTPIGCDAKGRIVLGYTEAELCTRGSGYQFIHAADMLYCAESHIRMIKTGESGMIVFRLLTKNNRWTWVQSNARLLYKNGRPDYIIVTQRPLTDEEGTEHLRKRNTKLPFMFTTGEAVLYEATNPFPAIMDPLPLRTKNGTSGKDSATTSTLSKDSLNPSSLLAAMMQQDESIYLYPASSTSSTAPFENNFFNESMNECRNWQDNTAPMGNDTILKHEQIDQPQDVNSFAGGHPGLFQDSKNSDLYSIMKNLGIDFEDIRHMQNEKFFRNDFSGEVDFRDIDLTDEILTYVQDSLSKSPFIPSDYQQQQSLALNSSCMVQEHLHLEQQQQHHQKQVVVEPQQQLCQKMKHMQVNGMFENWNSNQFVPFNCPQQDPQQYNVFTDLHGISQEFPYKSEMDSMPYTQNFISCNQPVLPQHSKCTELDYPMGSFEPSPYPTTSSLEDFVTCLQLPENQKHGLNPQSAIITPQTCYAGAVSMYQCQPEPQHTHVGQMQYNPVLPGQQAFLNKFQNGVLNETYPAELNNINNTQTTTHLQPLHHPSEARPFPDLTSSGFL

Test [6] can be described thus: ATG_AP_1_CIS: Attagene CIS-FACTORIAL HepG2 Assay for human Activator Protein 1 (AP-1) (AID 2282931). The conditions noted are these: HepG2 Attagene cis-factorial AP-1 reporter mRNA; actives raise or lower the signal. The procedure, abridged:
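Endogenous transcription-factor activity in human HepG2 liver cells is read through a cis-promoter reporter transcript, sampled 24 h after dosing. Detection uses RT-PCR with capillary electrophoresis; values come from bidirectional fitting relative to DMSO.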

A short description of test [7]: ATG_AP_2_CIS: Attagene CIS-FACTORIAL HepG2 Assay for human Activator Protein 2 (AP-2) (AID 2282932). Particulars: HepG2 AP-2 cis-reporter, Attagene transcription factor profiling; actives raise or lower the signal. The procedure, abridged:
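Assay in transfected HepG2 with promoter-regulated reporters, 24 h incubation after dosing. Signal is reporter mRNA fluorescence (RT-PCR, capillary electrophoresis), analysed for both increases and decreases relative to DMSO controls.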

Test [8] can be described thus: ATG_BRE_CIS: Attagene CIS-FACTORIAL HepG2 Assay for human Bone Morphogenetic Protein (BMP) Response Element (BRE) (AID 2282933). The conditions noted are these: HepG2 BMP response element reporter, Attagene transcription factor profiling; actives raise or lower the signal. The procedure, abridged:
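A HepG2 multiplex reporter system measured inducible reporter mRNA 24 h post-dosing. Detection: RT-PCR, 6-FAM primer extension, HpaI digestion, capillary electrophoresis. Activity fitted bidirectionally relative to DMSO.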

Test [9] addresses Retinoic acid receptor alpha (Homo sapiens) (UniProt P10276). The experiment in a line: ATG_DR5_RAR_CIS: Attagene CIS-FACTORIAL HepG2 Assay for human Retinoic Acid Receptor Alpha (RARE), DR5 submotif (AID 2282934).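 As to AC50: reporter responds to endogenous RAR alpha beta and gamma in HepG2 not RARA alone.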 The conditions noted are these: HepG2 Attagene cis-factorial RARE DR5 reporter, mRNA; actives raise or lower the signal. The procedure, abridged: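 Endpoint fitted in both directions relative to DMSO as negative control. It reflects DR5 cis-element reporter mRNA induction in transiently transfected HepG2 cells, measured 24 h after dosing through RT-PCR and fluorescent capillary electrophoresis.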

The target in test [10] is Transcription factor E2F1 (Homo sapiens) (UniProt Q01094). The experiment in a line: ATG_E2F_CIS: Attagene CIS-FACTORIAL HepG2 Assay for human E2F Transcription Factor 1 (AID 2282935). Particulars: HepG2 Attagene cis-reporter, E2F reporter RNA transcripts; actives raise or lower the signal. The procedure, abridged: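 In this cis-factorial format, endogenous factor activity drives transfected reporters in HepG2; transcripts collected at 24 h are quantified by fluorescence after RT-PCR and capillary separation.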
Transcription factor E2F1 (Homo sapiens), sequence (Q01094 whole entry, looked up): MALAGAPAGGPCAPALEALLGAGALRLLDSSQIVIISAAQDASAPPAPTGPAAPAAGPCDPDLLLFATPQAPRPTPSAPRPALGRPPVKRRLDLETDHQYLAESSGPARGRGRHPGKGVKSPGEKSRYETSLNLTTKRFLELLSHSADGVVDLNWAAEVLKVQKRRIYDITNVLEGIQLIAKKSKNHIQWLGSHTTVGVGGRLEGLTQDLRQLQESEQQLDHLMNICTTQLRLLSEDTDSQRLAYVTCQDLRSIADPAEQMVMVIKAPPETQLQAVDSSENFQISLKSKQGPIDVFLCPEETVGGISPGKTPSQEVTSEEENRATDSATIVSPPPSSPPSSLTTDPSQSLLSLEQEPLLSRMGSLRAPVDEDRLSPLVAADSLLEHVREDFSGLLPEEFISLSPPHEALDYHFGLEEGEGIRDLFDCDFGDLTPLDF

Active and inactive are the calls of the source. The calls were made as follows: active = hit-call score of the fitted dose curve at least 0.9, where 1 is the maximum; inactive = score below 0.9.

Retinoic acid receptor alpha (Homo sapiens), sequence (P10276 whole entry, looked up): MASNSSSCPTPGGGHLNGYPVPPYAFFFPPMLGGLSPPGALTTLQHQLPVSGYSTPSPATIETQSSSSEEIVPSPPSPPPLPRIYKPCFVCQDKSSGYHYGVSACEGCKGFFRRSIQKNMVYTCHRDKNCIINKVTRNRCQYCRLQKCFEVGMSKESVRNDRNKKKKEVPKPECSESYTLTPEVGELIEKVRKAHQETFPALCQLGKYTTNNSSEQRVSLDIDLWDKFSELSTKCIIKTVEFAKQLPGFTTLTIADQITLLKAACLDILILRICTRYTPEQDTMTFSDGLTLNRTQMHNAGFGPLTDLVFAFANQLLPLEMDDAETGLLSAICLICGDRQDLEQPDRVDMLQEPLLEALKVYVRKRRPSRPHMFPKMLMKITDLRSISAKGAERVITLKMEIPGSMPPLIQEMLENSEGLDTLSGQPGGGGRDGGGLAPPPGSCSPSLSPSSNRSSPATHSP
CCAAT/enhancer-binding protein beta (Homo sapiens), sequence (P17676 whole entry, looked up): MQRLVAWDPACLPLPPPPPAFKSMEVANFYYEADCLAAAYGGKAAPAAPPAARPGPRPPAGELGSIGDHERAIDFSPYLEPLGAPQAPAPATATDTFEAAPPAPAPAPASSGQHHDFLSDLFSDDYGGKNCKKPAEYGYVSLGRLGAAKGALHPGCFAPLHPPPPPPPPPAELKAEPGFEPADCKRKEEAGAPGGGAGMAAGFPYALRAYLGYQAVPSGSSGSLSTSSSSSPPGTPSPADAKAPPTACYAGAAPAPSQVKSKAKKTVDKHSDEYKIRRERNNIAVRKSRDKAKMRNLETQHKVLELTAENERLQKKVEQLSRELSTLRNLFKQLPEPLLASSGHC

On to `OCc1ccc(Cl)cc1Cl`, for which the outcome in [1], in [2], in [3], in test [4], in [5] and in [6] was inactive. Further, the outcome in test [7], in test [8], in test [9] and in [10] was inactive.

A word on the AC50: it is the concentration giving half of the maximal activity seen. Consider `CCCC(=O)OC(C)(C)Cc1ccccc1`, for which the call in test [1], in test [2], in test [3], in test [4], in [6] and in test [7] was inactive. For the same molecule, the result in [8], in test [9] and in [10] was inactive. In test [5], the AC50 was 72.8 µM (active).

Regarding `COc1ccc(N)c([N+](=O)[O-])c1`, the molecule was called inactive in test [1], in [2], in test [3], in test [4], in test [5] and in test [6]. The molecule was called inactive in [7], in test [8], in [9] and in test [10].

For `COc1cccc(OC)c1O`, the outcome in [1], in test [2], in test [3], in [4], in [5] and in test [6] was inactive. Further, the result in test [7], in [8], in [9] and in test [10] was inactive.

For `CCNCCO`, the molecule was called inactive in test [1], in test [2], in test [3], in test [4], in [5] and in test [6]. Moreover, the call in test [7], in test [8], in [9] and in [10] was inactive.

For `COC(CC(C)CCCC(C)(C)O)OC` (stereo not given), the result in test [1], in test [2], in [3], in test [4], in test [5] and in test [6] was inactive. In addition, the molecule was called inactive in test [7], in test [8], in [9] and in test [10].

`CCc1ncc(C)[nH]1`: the molecule was called inactive in test [1], in [2], in test [3], in test [4], in test [5] and in [6]. Moreover, the call in test [7], in [8], in test [9] and in test [10] was inactive.

Take `CCOc1ccc(N=Nc2ccc(C=Cc3ccc(N=Nc4ccc(OCC)cc4)cc3S(=O)(=O)O)c(S(=O)(=O)O)c2)cc1`: the molecule was called inactive in test [1], in [2], in test [3], in test [4], in test [6] and in test [7]. In addition, the call in [9] and in test [10] was inactive. For the same molecule, the AC50 is 12.2 µM (active) in test [5] and 7.28 µM (active) in test [8].

As for `COC(=O)c1ccc(C)cc1C1=NC(C)(C(C)C)C(=O)N1` (stereo not given) (tested in a mixture with another compound), the outcome in test [1], in test [2], in [3], in test [4], in [5] and in test [6] was inactive. For the same molecule, the call in [7], in test [8], in test [9] and in [10] was inactive.

On to `CCCC(=O)C(CC)Sc1ccoc1C` (stereo not given), for which the AC50 in [1] is 25.7 µM (active); in test [6] it was 26.5 µM (active). In addition, the outcome in test [2], in [3], in test [4], in [5], in test [7] and in test [8] was inactive. Moreover, the result in test [9] and in test [10] was inactive.

Take `C1=CC2C3C=CC(C3)C2C1` (stereo not given): the molecule was classed as inactive in [1], in [2], in test [3], in test [4], in [6] and in test [7]. Besides, the molecule was called inactive in [8], in test [9] and in test [10]. Further, the AC50 in test [5] is 98.5 µM (active).

With `CCOC(=O)[C@@H](C)Oc1ccc(Oc2nc3ccc(Cl)cc3o2)cc1`, the call in [1], in test [2], in test [3], in test [5], in test [6] and in test [7] was inactive. The molecule was called inactive in test [9] and in [10]. Moreover, the AC50 in [4] is 152 µM (active); in test [8], 156 µM (active).

In the case of `Cc1[nH]c(=O)c(C#N)cc1-c1ccncc1`, the molecule was called inactive in [1], in test [2], in [5], in [6], in test [7] and in test [8]. The molecule was called inactive in test [9] and in test [10]. For the same molecule, the AC50 in test [3] is 24.3 µM (active); in [4], 26.6 µM (active).

Regarding `C=C1CC[C@H](O)C/C1=C/C=C1\CCC[C@]2(C)[C@@H]([C@H](C)/C=C/[C@H](C)C(C)C)CC[C@@H]12`, the result in [1], in [2], in test [3], in test [4], in [5] and in test [7] was inactive. Moreover, the outcome in [8] and in test [10] was inactive. Moreover, the AC50 is 30.3 µM (active) in [6] and 39.8 µM (active) in [9].

As to `CCCCCCCCCCCCN1CCCCCC1=O`, the molecule was classed as inactive in test [1], in test [2], in test [3], in [5], in [7] and in [9]. The molecule was classed as inactive in test [10]. Besides, the AC50 in test [4] is 18.6 µM (active); in test [6], 11.1 µM (active); in [8], 16.4 µM (active).

For the molecule `O=P(O)(O)O`, the call in [1], in test [2], in test [3], in test [4], in test [5] and in test [6] was inactive. In addition, the molecule was classed as inactive in [7], in test [8], in [9] and in test [10].

Turning to `C#CC(C)N(C)C(=O)Nc1ccc(Cl)cc1` (stereo not given), the molecule was classed as inactive in test [1], in test [2], in test [3], in test [4], in test [5] and in test [6]. Also, the outcome in test [7], in test [8], in test [9] and in test [10] was inactive.

Take `Nc1c(Cl)cc(Cl)cc1[N+](=O)[O-]`: the outcome in [1], in [2], in test [4], in test [5], in test [6] and in test [7] was inactive. Further, the outcome in test [8], in test [9] and in test [10] was inactive. Further, the AC50 in test [3] was 69.1 µM (active).

Turning to `COc1ccccc1[N+](=O)[O-]`, the molecule was called inactive in [1], in test [2], in test [3], in test [4], in test [5] and in test [6]. The molecule was classed as inactive in test [7], in test [8], in test [9] and in test [10].
